# Data taken from PubChem BioAssay (EPA / NIEHS).
# Records with an inconclusive call do not appear. The source made the active and inactive calls. How the source made its calls: active means hit-call score of the fitted dose curve at least 0.9, where 1 is the maximum; inconclusive means response in the unintended direction; inactive means score below 0.9.
# Molecular target: Glucocorticoid receptor (Homo sapiens) (UniProt P04150)
# Test: ATG_GR_TRANS: Attagene TRANS-FACTORIAL HepG2 Assay for human Glucocorticoid Receptor (GR) (AID 2282978);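 further: activators score as hits since higher reporter transcript over DMSO is fitted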
# Details: HepG2 Attagene TRANS GR reporter, mRNA transcription
# Experimental: ATG_TRANS is a cell-based, multiplexed-readout assay that uses HepG2, a human liver cell line, with measurements taken at 24 hours after chemical dosing in a 24-well plate.ATG_GR_TRANS is one of 30 assay component(s) measured or calculated from the ATG_TRANS assay. It is designed to make measurements of mRNA induction, a form of inducible reporter, as detected with fluorescence intensity signals by Reverse transcription polymerase chain reaction (RT-PCR) and Capillary electrophoresis technology.Data from the assay component ATG_GR_TRANS was analyzed into 1 assay endpoint. This assay endpoint, ATG_GR_TRANS, was analyzed in the positive analysis fitting direction relative to DMSO as the negative control and baseline of activity. Using a type of inducible reporter, measures of mRNA for gain-of-signal activity can be used to understand the reporter gene at the transcription factor-level as they relate to the gene NR3C1. Furthermore, this assay endpoint can be referred to as a primary readout, because this assay has produced multiple assay endpoints where this one serves a reporter gene function. To generalize the intended target to other relatable targets, this assay endpoint is annotated to the nuclear receptor intended target family, where the subfamily is steroidal.
# Human liver HepG2 cells are transiently transfected with multiple reporter transcription units (MRTUs) in 6-well plates using FuGene 6 reagent (Roche; 3 ml FuGene/1 mg DNA). The MRTU constructs are regulated by a cis-regulating element (promoter). […] A major difference between the CIS and TRANS system is that in CIS activities of endogenous TFs are measured, whereas the TRANS assay evaluates changes in activities of exogenous, chimeric NR-Gal4 proteins. […] At the end of 24 hour incubation, total RNA was isolated using TriZol reagent (Invitrogen). The isolated RNA is then reverse-transcribed using oligo(dT) primer and Mo-MLV reverse transcriptase (Invitrogen) with DNAse I (Ambion) treatment for 30 min. The one-tenth of the produced cDNA was amplified by PCR using Taq DNA polymerase (Invitrogen) and two reporter sequence-specific primers. The PCR products were fluorescently labeled by primer extension with 6-arboxyfluorescein (6-FAM) 5'-labeled reporter sequence-specific primer (2 min at 95 C, 20 s at 68 C and 10 min at 72 C) and these products were digested with 5U of HpaI (New England Biolabs) for 2h at 37 C. The fragments were purified using Qiaquick PCR columns (Qiagen), analyzed on an ABI 3130xL genetic analyzer (Applied Biosystems) with peak positions identified by using a set of X-rhodamine (ROX)-labeled MapMarker1000 molecular weight standards (BioVentures). The raw capillary electrophoresis data was processed using Attagraph software (Attagene).
# Chain of Glucocorticoid receptor (Homo sapiens) (P04150 whole entry, looked up): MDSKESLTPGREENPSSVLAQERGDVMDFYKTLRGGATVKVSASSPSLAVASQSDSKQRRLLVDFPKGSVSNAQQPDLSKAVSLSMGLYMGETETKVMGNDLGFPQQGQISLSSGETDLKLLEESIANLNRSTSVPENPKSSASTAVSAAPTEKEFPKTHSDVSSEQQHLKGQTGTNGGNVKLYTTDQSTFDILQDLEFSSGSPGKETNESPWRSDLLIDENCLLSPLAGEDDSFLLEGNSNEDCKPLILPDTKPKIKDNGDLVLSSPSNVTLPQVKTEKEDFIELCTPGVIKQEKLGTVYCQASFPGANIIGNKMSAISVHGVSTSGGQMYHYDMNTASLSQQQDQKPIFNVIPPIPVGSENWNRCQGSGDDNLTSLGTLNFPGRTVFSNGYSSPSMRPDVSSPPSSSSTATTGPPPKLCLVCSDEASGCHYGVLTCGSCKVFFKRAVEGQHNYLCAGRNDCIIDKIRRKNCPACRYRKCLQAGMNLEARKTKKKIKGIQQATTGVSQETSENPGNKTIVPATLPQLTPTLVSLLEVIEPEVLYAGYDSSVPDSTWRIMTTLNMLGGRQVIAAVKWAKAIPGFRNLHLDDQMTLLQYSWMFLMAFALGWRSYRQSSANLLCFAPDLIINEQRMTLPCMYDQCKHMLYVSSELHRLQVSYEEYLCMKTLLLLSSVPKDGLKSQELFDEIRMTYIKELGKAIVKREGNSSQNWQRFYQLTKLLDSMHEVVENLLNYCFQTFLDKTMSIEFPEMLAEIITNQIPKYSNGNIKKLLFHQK
SMILES,outcome,AC50
CCCCCCCCCCCCCCCCCC[N+](C)(C)Cc1ccccc1,inactive,–
CCC(C)c1nccnc1OC (stereo not given),inactive,–
CN(C)CCOC(c1ccccc1)c1ccccc1,inactive,–
CCCCCC(C)OC(=O)COc1ccc(Cl)c2cccnc12 (stereo not given),inactive,–
OCCN1CN(CCO)CN(CCO)C1,inactive,–
O=CC(F)(F)C(F)(F)C(F)(F)F,inactive,–
C[N+](C)(CCCNS(=O)(=O)CCC(F)(F)C(F)(F)C(F)(F)C(F)(F)C(F)(F)C(F)(F)F)CC(=O)[O-],inactive,–
O=C(c1ccccc1)c1ccccc1,inactive,–
O=CC(F)(F)C(F)(F)C(F)(F)C(F)F,inactive,–
c1cc2cccc3c4cccc5cccc(c(c1)c23)c54,inactive,–
CC(C)c1c(C(=O)Nc2ccccc2)c(-c2ccccc2)c(-c2ccc(F)cc2)n1CC[C@@H](O)C[C@@H](O)CC(=O)O,inactive,–
COC(O)c1ccccc1 (stereo not given),inactive,–
COc1cc(OC)nc(NC(=O)NS(=O)(=O)Nc2ccccc2C(=O)N(C)C)n1,inactive,–
c1cc[nH]c1,inactive,–
O=S(=O)(O)C(F)(F)C(F)(F)C(F)(F)C(F)(F)C(F)(F)C(F)(F)C(F)(F)C(F)(F)C(F)(F)C(F)(F)F,inactive,–
Nc1ccn([C@@H]2O[C@H](CO)[C@@H](O)C2O)c(=O)n1 (stereo not given in full),inactive,–
O=C(O)CCC(F)(F)C(F)(F)C(F)(F)C(F)(F)C(F)(F)C(F)(F)F,inactive,–
O=C(CC(=O)C(F)(F)C(F)(F)C(F)(F)F)c1cccs1,inactive,–
CCCCCCCCC(C)=O,inactive,–
CC1COCc2cc3c(cc21)C(C)(C)C(C)C3(C)C (stereo not given),inactive,–

SMILES,outcome,AC50
Cc1cc(C(C)(C)C)c(O)c(C(C)(C)C)c1,–,100 µM (active)
CCN(CCC#N)c1ccccc1,inactive,–
C=COC(=O)C(C)(C)CCCCCC,inactive,–
CCN(CC)CC,inactive,–
CCC(C)c1ccccc1O (stereo not given),inactive,–
Oc1c(Cl)cc(Cl)cc1Sc1cc(Cl)cc(Cl)c1O,inactive,–
O=C1C=CC(=O)N1c1cccc(N2C(=O)C=CC2=O)c1,inactive,–
FC(F)(F)C(F)(F)C(F)(F)Br,inactive,–
CS(=O)(=O)c1ccc([C@@H](CC2CCCC2)C(=O)Nc2cnccn2)cc1Cl,inactive,–
CN(CCO)S(=O)(=O)C(F)(F)C(F)(F)C(F)(F)C(F)(F)C(F)(F)C(F)(F)C(F)(F)C(F)(F)F,inactive,–
CCC1CO1 (stereo not given),inactive,–
C=CC(=O)OCC(CO)(COCC(COC(=O)C=C)(COC(=O)C=C)COC(=O)C=C)COC(=O)C=C,inactive,–
Oc1cc2ccccc2cc1O,inactive,–
CC(C)(O)C(=O)c1ccccc1,inactive,–
FC1(F)C=CC(F)(F)C1(F)F,inactive,–
CCCCCCCC(OC)OC,inactive,–
O=C(NO)c1ccccc1,inactive,–
CCCCCCc1ccc(N)cc1,inactive,–
OCC(CO)(CBr)CBr,inactive,–
CCCCCCCCCCCCCCC,inactive,–
